bovine MsrA act: bovine MsrA enzyme activators, primary screen, biochemical, absorbance, HTS. Methionine sulfoxide reductase A (Bos taurus). purified bovine MsrA, absorbance read-out. activation, % at 10.6 µM. hit rate 0.3% among 360,000; in the data active means activation above about 7.5%;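 further: 0% = vehicle and 100% = reference activator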
MsrA inhibitor: bovine MsrA enzyme inhibitors, primary screen, biochemical, absorbance, HTS; purified bovine MsrA, absorbance read-out; AID 651718, 2012; Methionine sulfoxide reductase A (Bos taurus); inhibition, % at 15.5 µM; hit rate 0.75% among 360,000; in the data active means inhibition above about 4.5%;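 further: 0% = vehicle wells with enzyme and 100% = reference inhibitor wells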
14-3-3 Bad inh: inhibitors of 14-3-3 zeta/Bad binding, primary screen, biochemical, TR-FRET, bovine 14-3-3 zeta; inhibition, % at 21.7 µM; hit rate 0.71% among 220,000; 14-3-3 protein zeta/delta (Bos taurus), P63103; TR-FRET 14-3-3zeta/Dy647-pBad peptide displacement, 1 h;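 active means inhibition above about 70%, limit read from the data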;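 further: 0% = full 14-3-3 plus peptide FRET controls and 100% = background without 14-3-3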
Target sequence (P63103 whole entry, looked up): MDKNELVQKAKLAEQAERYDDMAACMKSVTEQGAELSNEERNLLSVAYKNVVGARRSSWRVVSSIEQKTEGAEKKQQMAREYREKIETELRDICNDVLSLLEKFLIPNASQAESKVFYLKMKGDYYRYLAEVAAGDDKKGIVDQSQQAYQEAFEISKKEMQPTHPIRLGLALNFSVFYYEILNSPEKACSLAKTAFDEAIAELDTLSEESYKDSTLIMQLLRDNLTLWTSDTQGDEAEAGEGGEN
p-CIP stab down: p/CIP-EGFP fusion destabilizers, primary screen, fluorescence, F442A cells; Q05BA5; 16 h; decrease of EGFP signal, % at 10 µM; hit rate 0.01% among 290,000;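 active means EGFP signal decrease of at least 30% at 10 µM or well 3 SD below plate mean, unless failing retest; inactive means the rest, including hits failing retest or dose response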
* marks the source's active call; other numbers are inactive results; nt = no result given; [ ] = another dose, or the depositor's remark. The list is not random: actives were taken first. Their share in the collection is about 1.4%.

SMILES | bovine MsrA act | MsrA inhibitor | 14-3-3 Bad inh | p-CIP stab down
O=C(N[C@H](C(=O)N1CCC[C@H]1C(=O)NC1CCCC1)C1CCCCC1)C1CC1 | nt | -0.6 | nt | nt
O=[N+]([O-])c1ccc(S(=O)(=O)N2CCN(Cc3c[nH]c4ccccc34)CC2)cc1 | -11.2 | -0.4 | 78.7* | 0.3
CC(C)C(=O)Nc1ccc(-c2nc3ncccc3o2)cc1 | 1.0 | 4.6* | nt | -0.1
Nc1[nH]c(C(=O)c2ccccc2)c(-c2ccc3ccccc3c2)c1C(=O)NC1CC1 | nt | -0.4 | nt | nt
CC(C)(Oc1ccc(Cl)cc1)C(=O)OCC(=O)Nc1ncc(Cl)cc1Cl | -1.8 | 1.5 | 87.9* | 6.5
CC(=O)c1ccc(S(=O)(=O)Nc2ccccc2C(=O)NC2CC2)cc1 | -0.5 | -0.8 | nt | nt
CC(=O)Nc1ccc(NC(=O)CSc2nc(=O)n3cccc(C)c3n2)cc1 | -6.2 | 0.7 | nt | nt
O=C(COC(=O)c1cc(-c2ccc(Cl)s2)nc2ccccc12)NCc1ccco1 | -3.2 | 4.6* | 3.5 | -12.8
CCN(CC)C(=O)C1CCCN(Cc2ccccc2)C1 (stereo not drawn) | -2.4 | 1.0 | 79.7* | -2.0
CN1CCN(S(=O)(=O)c2ccc(N3CCN(C(c4ccccc4)c4ccccc4)CC3)nc2)CC1 | -1.1 | 0.2 | -10.0 | -9.1
COCCn1c(C)cc(C2=NNC(=Nc3ccc(Cl)cc3Cl)SC2)c1C | -2.6 | -0.8 | 71.9* | -6.9
CCOC(=O)c1cc(C(=O)OCC)c(=O)[nH]c1C | -6.4 | 1.5 | -2.7 | -2.7
CC(CN1CCN(C)CC1)OC(=O)c1ccc(F)cc1 (stereo not drawn) | -5.0 | -0.4 | 90.8* | 7.2
N#C/C(=C/c1cn(CC(=O)O)c2ccccc12)C(=O)NCc1ccccc1 | -3.7 | 1.6 | -6.8 | 74.7*
COc1ccc(Cc2nc3ccccc3n2CC(=O)N/N=C/c2ccc(C)cc2O)cc1OC | -3.2 | 0.0 | 83.1* | -11.5
C#CCC1c2ccccc2CCN1CC=C (stereo not drawn) | nt | -0.8 | nt | nt
Cc1ccc(SCC(=O)Nc2ccc(N3CCOCC3)cc2)cc1C | -6.1 | 0.3 | nt | nt
COCc1cc(C)nc(OCC(=O)N/N=C/c2ccccc2O)c1C#N | -1.7 | 3.1 | -20.5 | 16.9
CCOC(=O)N1CCN(C(=O)C[C@H]2C[C@@]3(C(=O)OC)C(=C[C@H](C(C)(C)C)O[C@@H]3C)N(Cc3ccccc3)C2=O)CC1 | nt | 0.1 | nt | nt
COC1=CC(=O)C=C(OC)C1=O | -0.9 | 0.2 | nt | nt
CCCCSc1nn[nH]n1 | -6.0 | -1.3 | 76.0* | -13.2
O=C(CNC(=O)c1cccc(-n2cnnn2)c1)Nc1ccc(F)c(F)c1 | -2.8 | -1.4 | nt | nt
C=CCN=C1NC(c2ccc(Cl)cc2)C(C(=O)OC)=C(C)N1Cc1ccccc1C(F)(F)F (stereo not drawn) | nt | -1.1 | nt | nt
CCOc1ccc(C2CC(=O)c3c([nH]c(C(=O)OC)c3C)C2)cc1OC (stereo not drawn) | -4.0 | -0.9 | -4.5 | -20.8
C[C@H](c1ccccc1)N1C[C@@H](COCc2ccccc2)Oc2cccc(N3CCCC3)c2S1(=O)=O | nt | 0.6 | nt | nt
SMILES | bovine MsrA act | MsrA inhibitor | 14-3-3 Bad inh | p-CIP stab down
O=C1/C(=C/c2ccco2)SC(=S)N1c1cccnc1 | -4.4 | 2.3 | 85.0* | -1.6
CC[n+]1cc(-c2ccccc2)nc(N2CCOCC2)n1 | -0.8 | 2.3 | 81.8*[fluorescence artefact?] | 6.0
CCOC(=O)C(=CNc1ccc2c(c1)CCN2C(C)=O)C(=O)OCC | -4.8 | 4.9* | -9.1 | -5.8
CC(=O)Nc1ccc(/C=C(\C#N)C(=O)NC2CCCCC2)cc1 | -1.0 | 4.6* | -7.1 | -1.8
O=C(CSc1nc2ccccc2c(=O)n1Cc1ccco1)NCc1ccco1 | -3.1 | 0.9 | 88.1*[fluorescence artefact?] | 14.6
CN1CCN(C(=O)/C(=C/c2ccc(N(C)C)cc2)NC(=O)c2ccccc2)CC1 | -4.1 | 4.6* | nt | -3.5
Brc1cccc(/C=N/Nc2nn[nH]n2)c1 | -4.0 | 0.9 | -8.2 | -18.8
CCOc1ccc(CCNC(=O)c2cc(C)nc3ccccc23)cc1OCC | -2.6 | -0.8 | nt | -6.5
O=C(C1CCCN(Cc2ccccc2)C1)N1CCc2ccccc2C1 (stereo not drawn) | 1.7 | -1.0 | 78.0* | 0.8
COc1ccc(C(=O)Nc2nc(C)c(C(=O)N(C)C)s2)cc1OC | 0.8 | 1.6 | -5.2 | -11.0
COc1ccc(/C=N/NC(=S)Nc2ccccc2)cc1COc1ccc(Br)cc1 | -3.8 | 1.8 | -5.7 | -13.5
COc1cccc(/C=N/NC(=O)c2[nH]c(C)c(C(=O)N/N=C/c3cccc(OC)c3O)c2C)c1O | -8.2 | 5.0* | -15.4 | -0.3
Nc1ccn([C@@H]2O[C@H](C(=O)N[C@H](Cc3ccccc3)C(=O)NCC(=O)N3CCOCC3)[C@@H](O)[C@H]2O)c(=O)n1 | nt | 0.7 | nt | nt
c1ccc(-c2nccc(-c3ccc(-n4cnc5ccccc54)cc3)n2)cc1 | -12.3 | -0.2 | 95.8* | 2.1
Cc1cc2cc3c(cc2nc1SCC(=O)O)OCCO3 | -5.9 | 3.3 | 5.4 | -1.0
CC(=O)N1C[C@@H](CO)[C@@H](N(C)C(=O)/C=C/c2ccccc2)C[C@H]1c1ccccc1 | nt | 1.8 | nt | nt
O=C(O)CSc1nnc(-c2ccc(S(=O)(=O)N3CCCC3)cc2)n1Cc1ccco1 | -3.0 | -0.8 | 84.7* | 26.4
F[B-](F)(F)COCc1ccccc1C#Cc1ccccc1 | nt | 0.3 | nt | nt
O=C(CNC1CCCCCC1)Nc1ccccc1N1CCCCC1 | -7.0 | 0.0 | 57.0 | 7.5
C=CCn1c(SCC(=O)Nc2cc(NC(C)=O)ccc2OC)nnc1-c1ccccn1 | -2.4 | 0.3 | -4.9 | -7.7
CS(=O)(=O)Nc1ccc(C(=O)NCCSCc2ccccc2)cc1 | 2.2 | 1.6 | -7.0 | -11.4
c1ccc(-c2ccc3c(n2)CCCN3Cc2ccccn2)cc1 | nt | 0.9 | nt | nt
COc1ccc(N(C(=O)Cc2cccs2)C(C(=O)NC2CCCCC2)c2cccn2C)cc1 (stereo not drawn) | -7.4 | -0.5 | 90.2* | -6.4
CSc1nc(=O)n2cccc(C)c2n1 | -2.1 | 3.7 | 97.2*[fluorescence artefact?] | -1.1
CCCCNC(c1ccccc1)c1ccncc1 (stereo not drawn) | 1.1 | -1.3 | 71.2* | -5.5
SMILES | bovine MsrA act | MsrA inhibitor | 14-3-3 Bad inh | p-CIP stab down
O=C(c1cccs1)N1CCN(CCCc2ccccc2)CC1 | -0.2 | 0.1 | 72.3* | -9.9
CCCC1C2C(=O)N(c3cccc(C)c3)C(=O)C2ON1c1ccccc1 (stereo not drawn) | -2.4 | -1.3 | -3.3 | -3.9
CC(=O)Nc1ccc(S(=O)(=O)C(C#N)c2nc3ccccc3nc2NCCCO)cc1 (stereo not drawn) | -6.3 | 4.6* | -3.5 | -7.8
O=C(O)c1nnsc1-c1csnn1 | -6.2 | 0.9 | nt | nt
CC(C)NC(=O)c1cc(-c2cccs2)on1 | -3.7 | -0.2 | 70.8* | -11.8
CC(C)C(O)(C#CCN1CCCCC1)c1ccccc1 (stereo not drawn) | -1.6 | 0.9 | 80.3* | -0.9
Cc1ccc(S(=O)(=O)N2CCCc3nc(-c4ccc(Br)cc4)ccc32)cc1 | nt | 0.5 | nt | nt
Oc1ccc(/C=N/NC(=S)Nc2cccnc2)c(O)c1O | -4.3 | 3.6 | 72.2* | -3.9

Assay outcomes: PubChem, several laboratories
